In the supplement of paper PMC8728848:
The full list was thinned out, with the strongest signals kept by preference.

What was measured:
Assay in all cases: glycan array binding signal (z-score within array); higher = stronger binding
Conditions in all cases: glycan notation: IUPAC condensed, linker removed; mutation: N224Q
[1] = biological target: Gal(b1-4)GlcNAc(b1-3)Gal(b1-4)GlcNAc(b1-3)Gal(b1-4)GlcNAc(b1-3)Gal(b1-4)GlcNAc(b1-2)[Gal(b1-4)GlcNAc(b1-3)Gal(b1-4)GlcNAc(b1-3)Gal(b1-4)GlcNAc(b1-3)Gal(b1-4)GlcNAc(b1-6)]Man(a1-6)[Gal(b1-4)GlcNAc(b1-3)Gal(b1-4)GlcNAc(b1-3)Gal(b1-4)GlcNAc(b1-3)Gal(b1-4)GlcNAc(b1-2)Man(a1-3)]Man(b1-4)GlcNAc(b1-4)[Fuc(a1-6)]GlcNAc
Procedure, shortened: (§1)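 The binding signal is a Z-score computed within each array and averaged over linkers. Arrays of the same protein sequence at different concentrations or buffers were also averaged together. Data originate from 3228 arrays in the Consortium for Functional Glycomics database, kept only where the protein sequence was available.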

Gal3S(b1-4)Glc = biological target: Gal3S(b1-4)Glc
Procedure, shortened: as §1

[2] = biological target: GlcNAc(a1-4)Gal(b1-4)GlcNAc(b1-3)Gal(b1-4)Glc
Procedure, shortened: as §1

[3] = biological target: GlcNAc(b1-3)Gal(b1-4)GlcNAc(b1-3)Gal(b1-4)GlcNAc(b1-2)Man(a1-3)[GlcNAc(b1-3)Gal(b1-4)GlcNAc(b1-3)Gal(b1-4)GlcNAc(b1-2)Man(a1-6)]Man(b1-4)GlcNAc(b1-4)[Fuc(a1-6)]GlcNAc
Procedure, shortened: as §1

[4] = biological target: GlcNAc(b1-3)Gal(b1-4)GlcNAc(b1-3)Gal(b1-4)GlcNAc(b1-3)Gal(b1-4)GlcNAc(b1-2)[GlcNAc(b1-3)Gal(b1-4)GlcNAc(b1-3)Gal(b1-4)GlcNAc(b1-3)Gal(b1-4)GlcNAc(b1-6)]Man(a1-6)[GlcNAc(b1-3)Gal(b1-4)GlcNAc(b1-3)Gal(b1-4)GlcNAc(b1-3)Gal(b1-4)GlcNAc(b1-2)Man(a1-3)]Man(b1-4)GlcNAc(b1-4)[Fuc(a1-6)]GlcNAc
Procedure, shortened: as §1

[5] = biological target: GlcNAc(b1-3)Gal(b1-4)GlcNAc(b1-3)Gal(b1-4)GlcNAc(b1-3)Gal(b1-4)GlcNAc(b1-3)Gal(b1-4)GlcNAc(b1-2)Man(a1-3)[GlcNAc(b1-3)Gal(b1-4)GlcNAc(b1-3)Gal(b1-4)GlcNAc(b1-3)Gal(b1-4)GlcNAc(b1-3)Gal(b1-4)GlcNAc(b1-2)Man(a1-6)]Man(b1-4)GlcNAc(b1-4)[Fuc(a1-6)]GlcNAc
Procedure, shortened: as §1

[6] = biological target: GlcNAc(b1-3)[GlcNAc(b1-6)]Gal(b1-4)GlcNAc
Procedure, shortened: as §1

GlcNAc(b1-6)GalNAc = biological target: GlcNAc(b1-6)GalNAc
Procedure, shortened: as §1

[7] = biological target: Man(a1-2)Man(a1-3)[Man(a1-2)Man(a1-6)]Man(a1-6)[Man(a1-2)Man(a1-2)Man(a1-3)]Man(b1-4)GlcNAc(b1-4)GlcNAc
Procedure, shortened: as §1

[8] = biological target: Neu5Ac(a2-3)Gal(b1-3)GlcNAc(b1-2)Man
Procedure, shortened: as §1

[9] = biological target: Neu5Ac(a2-3)Gal(b1-4)GlcNAc(b1-2)[Neu5Ac(a2-3)Gal(b1-4)GlcNAc(b1-4)]Man(a1-3)[GlcNAc(b1-4)][Neu5Ac(a2-3)Gal(b1-4)GlcNAc(b1-2)[Neu5Ac(a2-3)Gal(b1-4)GlcNAc(b1-6)]Man(a1-6)]Man(b1-4)GlcNAc(b1-4)GlcNAc
Procedure, shortened: as §1

[10] = biological target: Neu5Ac(a2-3)Gal(b1-4)GlcNAc(b1-3)Gal(b1-4)[Fuc(a1-3)]GlcNAc
Procedure, shortened: as §1

[11] = biological target: Neu5Ac(a2-3)Gal(b1-4)[Fuc(a1-3)]GlcNAc
Procedure, shortened: as §1

[12] = biological target: Neu5Ac(a2-3)Gal(b1-4)[Fuc(a1-3)]GlcNAc(b1-2)Man
Procedure, shortened: as §1

Neu5Ac(a2-6)Gal = biological target: Neu5Ac(a2-6)Gal
Procedure, shortened: as §1

[13] = biological target: Neu5Ac(a2-6)Gal(b1-4)GlcNAc(b1-2)[Neu5Ac(a2-6)Gal(b1-4)GlcNAc(b1-6)]Man(a1-6)[Neu5Ac(a2-6)Gal(b1-4)GlcNAc(b1-2)Man(a1-3)][GlcNAc(b1-4)]Man(b1-4)GlcNAc(b1-4)GlcNAc
Procedure, shortened: as §1

[14] = biological target: Neu5Ac(a2-6)Gal(b1-4)GlcNAc(b1-3)Gal(b1-3)GlcNAc
Procedure, shortened: as §1

[15] = biological target: Neu5Ac(a2-6)GalNAc(b1-4)GlcNAc
Procedure, shortened: as §1

[16] = biological target: Neu5Ac(a2-6)GlcNAc(b1-4)GlcNAc
Procedure, shortened: as §1

[17] = biological target: Neu5Gc(a2-3)Gal(b1-4)[Fuc(a1-3)]GlcNAc
Procedure, shortened: as §1

B1: AAL (Aleuria aurantia) (protein)
chain: MPTEFLYTSKIAAISWAATGGRQQRVYFQDLNGKIREAQRGGDNPWTGGSSQNVIGEAKLFSPLAAVTWKSAQGIQIRVYCVNKDNILSEFVYDGSKWITGQLGSVGVKVGSNSKLAALQWGGSESAPPNIRVYYQKSNGSGSSIHEYVWSGKWTAGASFGSTVPGTGIGATAIGPGRLRIYYQATDNKIREHCWDSNSWYVGGFSASASAGVSIAAISWGSTPQIRVYWQKGREELYEAAYGGSWNTPGQIKDASRPTPSLPDTFIAANSSGNIDISVFFQASGVSLQQWQWISGKGWSIGAVVPTGTPAGW
glycan array binding signal (z-score) [1]: -0.229 | glycan array binding signal (z-score) (Gal3S(b1-4)Glc): -0.321 | glycan array binding signal (z-score) [2]: -0.318 | glycan array binding signal (z-score) [3]: 2.92 | glycan array binding signal (z-score) [4]: -0.085 | glycan array binding signal (z-score) [5]: 1.97 | glycan array binding signal (z-score) [6]: -0.322 | glycan array binding signal (z-score) (GlcNAc(b1-6)GalNAc): -0.325 | glycan array binding signal (z-score) [7]: -0.312 | glycan array binding signal (z-score) [8]: -0.311 | glycan array binding signal (z-score) [9]: -0.327 | glycan array binding signal (z-score) [10]: -0.32 | glycan array binding signal (z-score) [11]: 0.758 | glycan array binding signal (z-score) [12]: 0.186 | glycan array binding signal (z-score) (Neu5Ac(a2-6)Gal): -0.314 | glycan array binding signal (z-score) [13]: -0.303 | glycan array binding signal (z-score) [14]: -0.324 | glycan array binding signal (z-score) [15]: -0.323 | glycan array binding signal (z-score) [16]: -0.327 | glycan array binding signal (z-score) [17]: 0.052
